{"source": "the supplement of paper PMC10646978", "note": "± gives the standard deviation.", "data": [{"test_system": "RAW-Dual (murine macrophage reporter line)", "assay": "NF-kB reporter (SEAP) activity fold change vs agonist alone; higher = enhanced NF-kB activity", "conditions": "modulator concentration 10 µM; agonist: CpG ODN 1826 0.5 ug/mL", "procedure,_shortened": "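In 384-well plates holding 50 000 RAW-Dual murine macrophage reporter cells per well, compound at 10 μM final was pre-incubated for 1 hour at 37 °C, after which a PRR agonist was added overnight. Supernatant SEAP read with QUANTI-Blue at 620 nm absorbance reported NF-κB, and Lucia luciferase read with QUANTI-Luc luminescence reported IRF. Fold change values come from dividing each reporter signal by the mean of agonist-only control wells on the same plate, averaged over replicate plates with propagated errors.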", "values": [{"smiles": "Cc1ccccc1CNC(=O)CN(c1cccc(C(F)(F)F)c1)S(C)(=O)=O", "NF-kB reporter": "1.11 ± 0.097"}, {"smiles": "COc1ccc(CCC(=O)NCc2nc(N(C)C)nc(N3CCCCC3)n2)cc1", "NF-kB reporter": "0.8 ± 0.074"}, {"smiles": "CCOC(=O)CN1CCOCCOCCN(CC(=O)OCC)CCOCCOCC1", "NF-kB reporter": "0.937 ± 0.078"}, {"smiles": "CN(C)C(CNC(=O)NCc1ccc(F)cc1)c1ccc2c(c1)CCO2", "note": "(configuration not stated)", "NF-kB reporter": "0.838 ± 0.048"}, {"smiles": "CC(=O)c1ccc(Nc2ncnc(Nc3ccc(C(C)=O)cc3)c2[N+](=O)[O-])cc1", "NF-kB reporter": "1.04 ± 0.1"}, {"smiles": "CCCCCCc1ccc(O)cc1O", "NF-kB reporter": "1.02 ± 0.14"}, {"smiles": "COc1ccc(C(=O)CSc2nnc(NC(=O)C3CC(=O)N(c4cccc(OC)c4)C3)s2)cc1", "note": "(configuration not stated)", "NF-kB reporter": "1.15 ± 0.066"}, {"smiles": "COC(=O)C1=CN(CC2CCCO2)C=C(C(=O)OC)C1c1cccc(Cl)c1", "note": "(configuration not stated)", "NF-kB reporter": "0.59 ± 0.053"}, {"smiles": "O=C(C=Cc1ccc(Br)cc1)c1c(-c2ccccc2)c2cc(Cl)ccc2[nH]c1=O", "NF-kB reporter": "0.876 ± 0.068"}, {"smiles": "CCOCCn1c(N2CCCN(C)CC2)nc2ccccc21", "note": "[Prestw-1274]", "NF-kB reporter": "0.77 ± 0.17"}, {"smiles": "Cc1cccc(-c2cc3nc(C)c(Cl)c(O)n3n2)c1", "NF-kB reporter": "1.04 ± 0.058"}, {"smiles": "COc1cc2c(cc1OC)C1Cc3ccc(OC)c(OC)c3CN1CC2", "note": "(configuration not stated)", "NF-kB reporter": "0.932 ± 0.24"}, {"smiles": "CN1CCN(c2ccc(C(=O)Nc3n[nH]c4ccc(Cc5cc(F)cc(F)c5)cc34)c(NC3CCOCC3)c2)CC1", "NF-kB reporter": "0.971 ± 0.043"}, {"smiles": "CCCCCc1ccc(-c2ccc(-c3noc(-c4ccc(CCCC)cc4)n3)cc2)cc1", "NF-kB reporter": "0.969 ± 0.08"}, {"smiles": "O=C(CCn1c(=O)oc2ccccc21)Nc1ccccc1", "NF-kB reporter": "1.03 ± 0.17"}, {"smiles": "COc1cc2c(cc1OC)C(=O)C(CC1CCN(Cc3ccccc3)CC1)C2.Cl", "note": "(configuration not stated)", "NF-kB reporter": "0.127 ± 0.011"}, {"smiles": "CC(C)NC(=O)CCn1c(=O)c2cc(Cl)ccc2n2c(SCc3ccc(F)cc3)nnc12", "NF-kB reporter": "0.992 ± 0.077"}]}]}
